Source: the supplement of paper PMC6555819

Experiments:
Experiment in all cases: PBM binding z-score (relative to random genomic background probes); higher = stronger binding; sequences stand for … in GC…GCGATTGACAGCGTAGAATGAAGG
[1] = tested on: RARb homodimer (NR concentration 270 nM)
How it was run: (§1)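 The probes on custom Agilent 4×180K protein-binding microarrays were double-stranded, with 34-nt variable regions bearing direct-repeat seeds, single-nucleotide variants, half-site ablations and random human genomic background sequences. Incubation lasted 1 h with ligand-free nuclear receptor dimers in PBS pH 7.4, 2% milk, 0.02% Triton X-100, 1 mM DTT, 0.2 mg/mL BSA and 0.4 mg/ml salmon testes DNA. Antibodies against each partner (one per run) detected bound dimers, and fluorescence scans were regression-normalized. Binding z-scores take the random background probes as reference.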

[2] = tested on: RARg:RXRa (NR concentration 270 nM, RXRa partner concentration 90 nM)
How it was run: as §1

[3] = tested on: RARg homodimer (NR concentration 270 nM)
How it was run: as §1

[4] = tested on: RXRa DBDmut IVT, anti-RXR (DBD mutation: RXRa K156A/R161A, NR concentration 90 nM)
How it was run: as §1

[5] = tested on: RXRa homodimer (NR concentration 180 nM)
How it was run: as §1

[6] = tested on: THRa:RXRa (NR concentration 90 nM, RXRa partner concentration 90 nM)
How it was run: as §1

[7] = tested on: THRa homodimer (NR concentration 90 nM)
How it was run: as §1

[8] = tested on: VDR homodimer (NR concentration 270 nM)
How it was run: as §1

Sequence	PBM binding z-score [1]	PBM binding z-score [2]	PBM binding z-score [3]	PBM binding z-score [4]	PBM binding z-score [5]	PBM binding z-score [6]	PBM binding z-score [7]	PBM binding z-score [8]
TAGCCTAGGTCATTGGGCCAGTAAAGTACGCATC	2.78	3.91	4.25	1.61	3.1	2.69	0.775	1.48
TAGCCCAGGTCATGGGCCAGTATACCACGCGAAC	2.61	4.42	4.43	0.576	4.06	3.69	2.3	1.08
GTACCAAGGTGAATAGGTCGTTGGTGAGTAGGCG	1.93	2.86	1.13	-0.312	1.99	1.71	0.526	0.359
TAGCCTAAGTCAGATCGGGCCAGTATACGCTATA	-0.342	-0.329	-0.306	-0.669	-0.25	1.43	-0.221	-0.691
ATATATAGGTTACATCCGGGTCATTCAGGCTATG	3.34	4.2	2.64	1.57	3.51	4.03	2.74	3.65
TGAATGAGGTTAAAGATGAGGGAACGTGGCGTCG	0.748	2.16	1.21	1.33	2.86	2.4	0.742	0.849
CGTCCAGGGTCATAGGAGGTCAGTGAAGACAGAT	4.98	6.27	6.23	3.62	6.72	5.12	2.18	4.31
